Screening data from PubChem.
DAX1 inh-1 = DAX1 (NR0B1) inhibitors, primary screen, cell-based, HEK293, Gal4-DAX1, luciferase luminescence | inhibition, % at 6.75 µM | hit rate 0.99% among 340,000 | HEK293 Gal4-DAX1 luciferase reporter;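 active means inhibition above the mean over all tested compounds plus 3 SD, cut at about 4.2% in these data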;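 further: 0% = DAX1-transfected cells with DMSO and 100% = empty-vector control cells with DMSO; inhibition shows as a rise in luminescence from relieved DAX1 repression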
Target sequence (P51843 207-470 limits assumed): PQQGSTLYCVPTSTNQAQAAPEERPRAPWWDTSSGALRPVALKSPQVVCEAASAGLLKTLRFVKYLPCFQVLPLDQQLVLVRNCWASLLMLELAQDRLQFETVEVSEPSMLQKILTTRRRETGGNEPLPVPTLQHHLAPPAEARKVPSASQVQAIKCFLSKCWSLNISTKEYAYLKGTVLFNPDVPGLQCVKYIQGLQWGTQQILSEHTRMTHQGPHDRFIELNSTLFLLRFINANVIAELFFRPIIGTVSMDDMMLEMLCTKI
DAX1 inh-2 = DAX1 (NR0B1) inhibitors on StAR promoter, primary screen, cell-based, luminescence, SF-1 (NR5A1), full-length DAX-1; inhibition, % at 6.8 µM; HEK293T StAR-luciferase reporter, SF-1/DAX-1 repression relief; hit rate 1.1% among 370,000; AID 652010, 2013;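 active means inhibition above the mean over all tested compounds plus 3 SD, cut at about 3.6% in these data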;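 further: 0% = DAX-1 cells with DMSO and 100% = cells lacking DAX-1 with DMSO; higher inhibition means more luminescence from relief of DAX-1 repression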
hcDAF-12 act = H. contortus DAF-12 nuclear receptor activators, primary screen, cell-based, luminescence, HEK293, lit1-tk-luc reporter. hit rate 1.4% among 370,000. activation, % at 6.8 µM. AID 652067, 2013. HEK293 hcDAF-12 lit1-tk-luc reporter; 0% DMSO, 100% Δ7-dafachronic acid;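 active means activation above the mean of all tested compounds plus 3 SD, cut at about 5.5% in these data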;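 further: 100% = response to 3 µM Δ7-dafachronic acid high control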
hgDAF12 agonist = H. glycines DAF-12 receptor agonists, primary screen, cell-based, luminescence, HEK293, GAL4 fusion, UAS-luciferase | AID 687014, 2013 | HEK293 GAL4-hgDAF12 UAS-luciferase reporter, agonist luminescence; normalized to butyrate control | hit rate 1.8% among 370,000 | Nuclear hormone receptor DAF-12 (Heterodera glycines), GAL4 fusion | activation, % at 6.8 µM;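 active means activation above a cutoff set at the mean of all screened compounds plus 3 SD, cut at about 10% in these data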;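 further: 0% = DMSO wells and 100% = sodium butyrate wells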
ssDAF-12 act = S. stercoralis DAF-12 nuclear receptor activators, primary screen, cell-based, luminescence, HEK293, GRIP1 co-expression, lit1-tk-luc. Nuclear hormone receptor DAF-12 (Strongyloides stercoralis). HEK293 ssDAF-12/GRIP1 lit1-tk-luc reporter; % of 3 µM dafachronic acid response. activation, % at 6.8 µM. hit rate 1% among 370,000;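 active means activation above the mean over all tested compounds plus 3 SD, cut at about 0.9% in these data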;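 further: 0% = DMSO-only wells and 100% = 3 µM delta7-dafachronic acid wells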
Active calls of the source: *; x = not tested or not shown. This is a sample that favours compounds with a hit; in the whole collection about 4.1% have one here.

SMILES	DAX1 inh-1	DAX1 inh-2	hcDAF-12 act	hgDAF12 agonist	ssDAF-12 act
COc1ccc(S(=O)(=O)Nc2ccc3cn[nH]c3c2)cc1C	-1	0	2	-2	0.9*
Clc1cccc(-c2csc(Nc3cccnc3)n2)c1	1	0	5.8*	5	0
CCn1c2ccccc2c2cc(C=Nn3c(-c4ccccc4C)n[nH]c3=S)ccc21	x	-3	-4	1	-2
O=C(CSc1nnc(-c2ccccc2F)n1Cc1ccco1)Nc1ccccc1-c1ccccc1	x	-1	-1	0	-2
O=S(=O)(Nc1nccs1)c1cnc(Cl)c(Br)c1	1	1	5	0	-1
O=C(N/N=C/c1cc2c(cc1Br)OCO2)c1ccccn1	x	2	3	6	0
O=C(Nc1ccccc1C(F)(F)F)c1cc(-c2ccccc2O)on1	2	2	0	12*	0
Oc1ccc(-c2nc3ccccn3c2NCc2ccco2)cc1	4.3*	0	0	6	0
CCc1noc(C)c1C(=O)Nc1nc2c(C)cccc2s1	4	0	0	6	-1
COCCn1c(SCC(=O)Nc2cc(C)on2)nc2c([nH]c3ccccc32)c1=O	0	0	2	1	-1
COc1ccc(Cc2nc3ccc(C(=O)N4CCCC4)cc3o2)cc1OC	-1	-1	-1	-1	-1
Cc1cc2nc(-c3ccccc3)c(Cc3cccc(Cl)c3)n2c(C)c1Br	x	1	3	11*	0
COc1ccc(Oc2cccc3c2S(=O)(=O)N(C2CC2)C[C@@H](COCc2ccccc2)O3)cc1	x	-1	-2	-2	-2
CCCN(CCC)CCNC(=O)c1cc2c(=O)n(CC)c3ccccc3c2s1	4.6*	2	4	-2	0
c1ccc(C2Nc3ccccc3-c3nc4ccccc4n32)nc1 (stereo not given)	1	1	0	10	0
O=C1NC(=S)S/C1=C\c1cc(Cl)ccc1Cl	2	3.7*	2	3	-1
C#CCn1c(=NC(=O)c2ccccc2[N+](=O)[O-])sc2cc(S(C)(=O)=O)ccc21	-1	-1	4	-3	-2
CCCCNC(=O)N(C)c1nc2ccccc2s1	0	4	5.8*	9	-1
COc1cc(-c2nnc(-c3cc(-c4ccccc4)nc4ccccc34)o2)cc(OC)c1OC	2	0	1	0	1.2*
O=S(=O)(Nc1nc2ccccc2s1)c1cnc(Cl)c(Br)c1	2	1	5	0	1.0*
COc1ccc2nc3cc(Cl)ccc3c(Nc3cc(CN4CCCC4)c(O)c(CN4CCCC4)c3)c2n1	x	4.3*	2	-6	0
Fc1ccc(-c2nc3c4ccccc4ccn3c2Cc2cccc(Cl)c2)cc1	x	2	5.9*	4	1
CCCOc1ccc(-c2nc(SCc3ccccc3)[nH]c(=O)c2C#N)cc1OC	1	1	0	0	4.3*
CC(C)CN1C(=O)[C@]2(CC(=O)N(C)C2c2ccccc2)c2cc(-n3cc(-c4ccccc4)nn3)ccc21 (stereo not given in full)	x	-2	-3	0	-2
CCCCCCCCN1C(=O)[C@@H](CC(=O)N2CCCCC2)C[C@@]2(C(=O)OC)C1=C[C@H](C(C)(C)C)O[C@@H]2C	x	1	-1	-1	-1
SMILES	DAX1 inh-1	DAX1 inh-2	hcDAF-12 act	hgDAF12 agonist	ssDAF-12 act
O=C(NC1CC1)C1=C[C@H](c2ccc3c(c2)OCO3)C[C@H](OCc2ccc(CO)cc2)O1	2	0	-1	11*	0
CCOc1ccccc1-n1c(=O)c2ccccc2c2ccccc2c1=O	0	0	-4	6	0
Cc1cccc(NC(=O)CSc2nc3ccccc3o2)c1	2	1	3	13*	0
FC(F)(F)c1cnc(Oc2cccc3ccccc23)c(Cl)c1	0	0	3	2	1.0*
NC(=O)NC(=O)COC(=O)c1ccc2noc(-c3ccccc3)c2c1	-1	1	2	12*	0
NNC(=O)c1nc[nH]c1C(=O)Nc1ccccn1	4.3*	0	1	6	0
CCN=C1NC(c2ccc(F)cc2)C(C(=O)OC)=C(C)N1Cc1cccc(C(F)(F)F)c1 (stereo not given)	x	1	0	-1	-1
Cc1cccc(-n2ccnc2CN2CCN(C3CCCC3)C(CCO)C2)c1 (stereo not given)	2	0	-1	-2	-1
COC(=O)[C@]12C[C@H](CC(=O)NCc3cccc(C(F)(F)F)c3)C(=O)N(Cc3ccc(Cl)cc3Cl)C1=C[C@H](C1CCCC1)O[C@@H]2C	x	-2	-2	1	-1
Cc1nnc(SCC(=O)Nc2cc(S(=O)(=O)N3CCOCC3)ccc2C)s1	0	0	-1	0	-1
CN1CCN(c2ccc(-c3cc(NC=O)c4ncc(-c5ccc(F)c(Cl)c5)n4c3)cc2)CC1	x	0	3	6	0
Cc1cc(NC(=O)CCC(=O)N(CC(=O)NCC2CCCO2)c2ccc(F)c(Cl)c2)no1 (stereo not given)	4.2*	0	-2	-1	-1
Cc1ccc(CNC(=O)c2cc(C)nn2-c2ccccc2)cc1	2	1	-3	-2	-2
Cc1cc(C(=O)Nc2nc3c(s2)CCCC3)cs1	-1	3	6.0*	9	0
CC1(C)CC(=O)N(CC(=O)N2CCN(Cc3ccc4c(c3)OCO4)CC2)c2ccccc2S1(=O)=O	x	0	-1	0	-1
COc1ccc2nc(NC(=O)CSc3nnc(N)s3)sc2c1	-1	1	0	-1	-1
C=CCN=C1NC(c2ccccc2C(F)(F)F)C(C(=O)OC)=C(C)N1Cc1ccc(C(F)(F)F)cc1 (stereo not given)	x	1	1	-1	-1
O=C(c1ccccc1Oc1ccccc1)N1CCC(Oc2cccnc2)CC1	x	-1	-2	0	0
COc1ccc(NC(=O)N(C)C[C@@H]2OCCCC[C@@H](C)Oc3ccc(NS(C)(=O)=O)cc3C(=O)N([C@H](C)CO)C[C@@H]2C)cc1	x	0	-1	0	0
Oc1ccc2ccccc2c1C=Nc1ccc(Cl)cn1	0	-1	2	1	1.3*
COC(=O)[C@]12CCCCC=C1N(Cc1ccc(OC)cc1)C(=O)[C@@H]2CC(=O)N1CCCCC1	x	-2	-3	3	-1
Cc1ccc(NC(=O)c2noc3c2CCCCC3)cc1C	4	4.0*	4	9	0
CCCCCCCCN1C(=O)[C@@H](CC(=O)NCc2cccc(C(F)(F)F)c2)C[C@@]2(C(=O)OC)C1=C[C@H](C1CCCC1)O[C@@H]2C	x	0	0	-1	-1
Cc1ccc(-c2nc3ccccc3s2)cc1NC(=S)NC(=O)/C=C/c1ccco1	1	2	3	6	0
